PubChem BioAssay (NCATS)
Inconclusive results are not listed. Activity calls are given as the source filed them. The call rests on the fitted dose curve; in most records, active means well fitted inhibition curve with a large enough effect; inconclusive means small, poorly fitted or top-dose-only effect; inactive means flat fitted curve, though single readings scatter.

Experiments:
Experiment in all cases: qHTS profiling for inhibitors of Plasmodium falciparum proliferation (AID 504749); further: nearly all actives have a fitted effect of over 60% in size
Conditions in all cases: P. falciparum in erythrocytes, SYBR Green DNA, 72 h; series mostly up to 28.7 µM
ATS95 = test system: ATS95
Method in brief: (§1)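 Fluorescence of SYBR Green-bound parasite DNA, read at 485/535 nm, served as the growth measure. Infected erythrocytes were cultured with compound 72 h; artemisinin (0.29 uM) and DMSO wells defined the normalization range.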

C2A = test system: C2A
Method in brief: as §1

CP215 = test system: CP215
Method in brief: as §1

CP237 = test system: CP237
Method in brief: as §1

CP238 = test system: CP238
Method in brief: as §1

CP250 = test system: CP250
Method in brief: as §1

CP256 = test system: CP256
Method in brief: as §1

CP262 = test system: CP262
Method in brief: as §1

CP265 = test system: CP265
Method in brief: as §1

CP268 = test system: CP268
Method in brief: as §1

CP269 = test system: CP269
Method in brief: as §1

CP325 = test system: CP325
Method in brief: as §1

CP329 = test system: CP329
Method in brief: as §1

CP335 = test system: CP335
Method in brief: as §1

Dd2 = test system: Dd2
Method in brief: as §1

ECU = test system: ECU
Method in brief: as §1

P93_24 = test system: P93_24
Method in brief: as §1

PAD = test system: PAD
Method in brief: as §1

PC26 = test system: PC26
Method in brief: as §1

SC27B = test system: SC27B
Method in brief: as §1

Measured: Potency

Oc1ccc(/C=C\c2cc(O)cc(O)c2)cc1
inactive: all assays above
